Among the data in publication PMC7862700, “An all-to-all approach to the identification of sequence-specific readers for epigenetic DNA modifications on cytosine” are binding signal values, retold here.

Test in all cases: DAPPL (digital affinity profiling via proximity ligation, sequencing); 10 mM Tris-HCl pH 7.5, 50 mM NaCl, 1 mM DTT, 4% glycerol, room temperature, 30 min; GST-TFs on glutathione beads, 16-mer random dsDNA library, 0.1% formaldehyde crosslink after washing; high values mean tight binding
Holding throughout (conditions): protein: recombinant; tags: N-terminal GST; dsDNA, one strand shown

The target of one experiment is T1, ELK1 (Homo sapiens, UniProt P19419 1-428).
T1 sequence: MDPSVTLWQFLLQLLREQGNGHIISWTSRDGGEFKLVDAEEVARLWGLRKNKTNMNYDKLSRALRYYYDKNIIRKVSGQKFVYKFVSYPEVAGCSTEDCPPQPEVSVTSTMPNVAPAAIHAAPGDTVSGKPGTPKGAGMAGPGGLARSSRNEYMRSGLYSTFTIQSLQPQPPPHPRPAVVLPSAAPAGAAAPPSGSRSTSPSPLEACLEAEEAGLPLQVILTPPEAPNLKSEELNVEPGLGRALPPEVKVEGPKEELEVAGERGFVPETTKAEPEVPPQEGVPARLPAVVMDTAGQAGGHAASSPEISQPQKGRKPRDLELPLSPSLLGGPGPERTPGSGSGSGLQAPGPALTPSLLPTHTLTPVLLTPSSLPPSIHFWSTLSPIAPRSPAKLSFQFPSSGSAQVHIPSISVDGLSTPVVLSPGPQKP
An outline of the steps:
(§1)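 GST fusions of human transcription factors were expressed in yeast and captured with glutathione beads. Once given DNA barcodes and pooled alongside a tag-only sample, they were incubated for 30 min at room temperature with 200 nmole of a random double-stranded 16-mer DNA library in Tris/NaCl/DTT/glycerol buffer, then washed, crosslinked (0.1% formaldehyde), proximity-ligated, PCR-amplified and sequenced on an Illumina NextSeq500. The binding signal of each hexamer is its read frequency for a factor divided by its frequency for the tag-only sample.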

The next experiment deals with T2, GABPA (Homo sapiens, UniProt Q06546 1-454).
T2 sequence: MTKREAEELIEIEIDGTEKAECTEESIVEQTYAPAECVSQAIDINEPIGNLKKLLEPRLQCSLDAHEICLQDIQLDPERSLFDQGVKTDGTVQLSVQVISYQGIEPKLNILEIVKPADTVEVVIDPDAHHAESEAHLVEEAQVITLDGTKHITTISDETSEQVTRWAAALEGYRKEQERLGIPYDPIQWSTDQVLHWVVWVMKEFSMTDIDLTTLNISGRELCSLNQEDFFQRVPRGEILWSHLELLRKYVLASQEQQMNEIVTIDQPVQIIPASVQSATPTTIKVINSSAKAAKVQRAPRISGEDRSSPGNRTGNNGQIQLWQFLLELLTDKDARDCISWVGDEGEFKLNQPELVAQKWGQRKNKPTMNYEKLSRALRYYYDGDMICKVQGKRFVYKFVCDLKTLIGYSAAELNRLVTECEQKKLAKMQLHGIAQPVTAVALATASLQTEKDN
The gist of the method: as §1

In a further experiment the target is T3, ERG (Homo sapiens, UniProt P11308 1-479).
T3 sequence: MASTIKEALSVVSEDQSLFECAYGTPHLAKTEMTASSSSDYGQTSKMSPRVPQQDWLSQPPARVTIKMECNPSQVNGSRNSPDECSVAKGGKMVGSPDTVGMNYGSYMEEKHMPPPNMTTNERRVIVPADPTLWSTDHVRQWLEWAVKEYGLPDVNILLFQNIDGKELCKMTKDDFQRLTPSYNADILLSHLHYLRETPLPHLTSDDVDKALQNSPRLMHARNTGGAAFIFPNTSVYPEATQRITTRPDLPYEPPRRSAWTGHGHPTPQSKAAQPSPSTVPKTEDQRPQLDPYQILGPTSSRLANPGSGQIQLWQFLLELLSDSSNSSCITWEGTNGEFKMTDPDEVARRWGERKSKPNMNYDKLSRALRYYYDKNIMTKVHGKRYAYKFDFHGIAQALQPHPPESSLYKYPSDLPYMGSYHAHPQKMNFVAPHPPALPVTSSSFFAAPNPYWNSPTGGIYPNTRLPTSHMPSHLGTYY
The gist of the method:
as §1

A further experiment concerns the target ELF1 (Homo sapiens, UniProt P32519 1-619). An outline of the steps:
as §1

A further experiment addresses T4, EHF (Homo sapiens, UniProt Q9NZC4 1-300).
T4 sequence: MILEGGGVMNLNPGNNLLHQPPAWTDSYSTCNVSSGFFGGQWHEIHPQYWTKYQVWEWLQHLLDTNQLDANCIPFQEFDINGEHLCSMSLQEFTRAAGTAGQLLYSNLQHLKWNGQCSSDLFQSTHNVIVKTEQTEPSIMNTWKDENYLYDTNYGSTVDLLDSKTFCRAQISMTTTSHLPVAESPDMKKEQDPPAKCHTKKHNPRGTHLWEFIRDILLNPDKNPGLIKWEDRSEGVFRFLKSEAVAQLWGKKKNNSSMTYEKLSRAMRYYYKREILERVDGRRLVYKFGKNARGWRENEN
The gist of the method:
as §1

A further experiment deals with SPI1 (Homo sapiens, UniProt P17947 1-270). The gist of the method:
as §1

The target in another experiment is T5, FEV (Homo sapiens, UniProt Q99581 1-238).
T5 sequence: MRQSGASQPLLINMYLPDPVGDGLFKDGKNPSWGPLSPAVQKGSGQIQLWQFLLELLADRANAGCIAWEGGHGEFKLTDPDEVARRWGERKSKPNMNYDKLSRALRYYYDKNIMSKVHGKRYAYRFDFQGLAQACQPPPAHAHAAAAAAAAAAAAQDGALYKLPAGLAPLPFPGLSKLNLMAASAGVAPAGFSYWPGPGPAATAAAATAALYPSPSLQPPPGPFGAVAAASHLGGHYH
An outline of the steps:
as §1

The next experiment has as its target ETV5 (Homo sapiens, UniProt P41161 1-510). An outline of the steps: as §1
For the next experiment, the target named is ELF4 (Homo sapiens, UniProt Q99607 1-663). The gist of the method: as §1
The next experiment deals with T6, ETV2 (Homo sapiens, UniProt O00321 1-342).
T6 sequence: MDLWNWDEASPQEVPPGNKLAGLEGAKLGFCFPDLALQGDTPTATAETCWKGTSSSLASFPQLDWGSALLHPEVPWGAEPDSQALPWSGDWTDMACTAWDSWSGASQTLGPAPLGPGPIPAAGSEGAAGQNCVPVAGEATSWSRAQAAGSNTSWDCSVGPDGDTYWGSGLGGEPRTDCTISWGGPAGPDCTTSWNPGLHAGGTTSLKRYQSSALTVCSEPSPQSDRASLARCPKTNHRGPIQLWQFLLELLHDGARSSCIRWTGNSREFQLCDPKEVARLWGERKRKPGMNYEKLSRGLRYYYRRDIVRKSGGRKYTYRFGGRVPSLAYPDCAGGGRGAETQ
The gist of the method: as §1

Another experiment has as its target T7, ELF3 (Homo sapiens, UniProt P78545 1-371).
T7 sequence: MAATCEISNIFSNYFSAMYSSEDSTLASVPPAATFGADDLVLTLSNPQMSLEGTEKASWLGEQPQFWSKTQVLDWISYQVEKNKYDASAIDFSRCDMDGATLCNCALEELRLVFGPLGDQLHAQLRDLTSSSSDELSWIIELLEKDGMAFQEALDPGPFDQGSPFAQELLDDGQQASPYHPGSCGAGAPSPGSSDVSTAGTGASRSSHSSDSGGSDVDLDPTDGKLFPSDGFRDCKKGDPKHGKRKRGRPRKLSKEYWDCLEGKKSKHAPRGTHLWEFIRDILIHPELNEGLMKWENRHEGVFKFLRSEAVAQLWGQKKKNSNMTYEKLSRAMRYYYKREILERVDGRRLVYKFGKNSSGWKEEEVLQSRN
An outline of the steps:
as §1

The target of the next experiment is ETV1 (Homo sapiens, UniProt P50549 1-477). An outline of the steps:
as §1

Another experiment addresses T8, ERF (Homo sapiens, UniProt P50548 1-548).
T8 sequence: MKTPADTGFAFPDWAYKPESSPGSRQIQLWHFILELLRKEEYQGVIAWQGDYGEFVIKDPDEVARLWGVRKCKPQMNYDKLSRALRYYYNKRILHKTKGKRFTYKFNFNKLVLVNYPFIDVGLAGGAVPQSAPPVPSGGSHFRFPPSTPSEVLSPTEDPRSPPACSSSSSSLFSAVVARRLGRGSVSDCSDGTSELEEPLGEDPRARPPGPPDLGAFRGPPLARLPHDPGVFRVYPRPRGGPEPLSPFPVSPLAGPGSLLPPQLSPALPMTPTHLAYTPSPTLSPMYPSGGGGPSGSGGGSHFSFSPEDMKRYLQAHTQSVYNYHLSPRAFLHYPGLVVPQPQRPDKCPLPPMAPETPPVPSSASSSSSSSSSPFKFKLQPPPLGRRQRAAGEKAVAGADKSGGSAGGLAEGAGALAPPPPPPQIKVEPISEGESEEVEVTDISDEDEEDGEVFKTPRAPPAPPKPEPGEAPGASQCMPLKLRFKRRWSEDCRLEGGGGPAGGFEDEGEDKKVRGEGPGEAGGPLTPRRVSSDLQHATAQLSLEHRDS
The gist of the method: as §1

The target in a further experiment is T9, ETV3L (Homo sapiens, UniProt Q6ZN32 1-361).
T9 sequence: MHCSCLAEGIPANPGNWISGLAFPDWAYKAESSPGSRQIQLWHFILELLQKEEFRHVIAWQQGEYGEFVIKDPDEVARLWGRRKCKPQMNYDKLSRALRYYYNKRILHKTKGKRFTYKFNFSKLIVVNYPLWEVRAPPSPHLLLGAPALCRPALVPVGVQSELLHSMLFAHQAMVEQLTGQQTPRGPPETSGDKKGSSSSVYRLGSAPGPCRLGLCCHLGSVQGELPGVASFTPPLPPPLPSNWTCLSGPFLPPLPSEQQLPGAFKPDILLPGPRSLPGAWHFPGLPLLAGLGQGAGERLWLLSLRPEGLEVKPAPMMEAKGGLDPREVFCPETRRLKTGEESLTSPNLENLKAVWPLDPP
An outline of the steps: as §1

The next experiment has as its target T10, ETS2 (Homo sapiens, UniProt P15036 1-469).
T10 sequence: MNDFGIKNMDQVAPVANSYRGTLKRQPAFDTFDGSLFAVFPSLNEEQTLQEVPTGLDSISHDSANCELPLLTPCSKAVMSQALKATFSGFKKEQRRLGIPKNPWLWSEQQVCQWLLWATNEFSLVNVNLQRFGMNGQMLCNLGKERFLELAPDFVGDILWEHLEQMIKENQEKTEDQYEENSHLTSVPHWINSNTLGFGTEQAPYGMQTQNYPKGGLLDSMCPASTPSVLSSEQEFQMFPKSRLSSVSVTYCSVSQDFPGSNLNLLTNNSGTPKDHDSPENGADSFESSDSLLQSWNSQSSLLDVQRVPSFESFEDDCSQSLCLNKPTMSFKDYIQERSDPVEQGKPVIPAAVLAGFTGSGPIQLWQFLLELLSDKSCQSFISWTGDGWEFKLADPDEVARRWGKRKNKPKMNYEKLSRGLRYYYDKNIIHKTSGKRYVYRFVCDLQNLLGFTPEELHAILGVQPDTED
An outline of the steps: as §1

The target in the next experiment is T11, ETV7 (Homo sapiens, UniProt Q9Y603 1-341).
T11 sequence: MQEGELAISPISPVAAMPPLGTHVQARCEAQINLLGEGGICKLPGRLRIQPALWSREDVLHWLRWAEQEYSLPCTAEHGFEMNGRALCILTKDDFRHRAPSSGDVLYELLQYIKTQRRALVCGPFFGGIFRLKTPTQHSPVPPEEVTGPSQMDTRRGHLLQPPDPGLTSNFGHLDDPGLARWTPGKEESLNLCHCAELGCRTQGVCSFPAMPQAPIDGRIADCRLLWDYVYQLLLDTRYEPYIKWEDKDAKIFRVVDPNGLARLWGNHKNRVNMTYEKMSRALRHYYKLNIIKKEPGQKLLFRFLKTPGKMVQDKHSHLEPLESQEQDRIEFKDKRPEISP
An outline of the steps: as §1

The next experiment has as its target T12, ETV3 (Homo sapiens, UniProt P41162-2 1-143).
T12 sequence: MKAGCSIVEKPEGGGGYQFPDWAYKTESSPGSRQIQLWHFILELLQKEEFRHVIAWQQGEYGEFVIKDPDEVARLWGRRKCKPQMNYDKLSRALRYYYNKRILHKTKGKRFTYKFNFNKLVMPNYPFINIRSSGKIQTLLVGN
The gist of the method: as §1

For a further experiment, the target named is ETV6 (Homo sapiens, UniProt P41212 1-452). The gist of the method: as §1
Sequence of ETV6 (P41212 whole entry): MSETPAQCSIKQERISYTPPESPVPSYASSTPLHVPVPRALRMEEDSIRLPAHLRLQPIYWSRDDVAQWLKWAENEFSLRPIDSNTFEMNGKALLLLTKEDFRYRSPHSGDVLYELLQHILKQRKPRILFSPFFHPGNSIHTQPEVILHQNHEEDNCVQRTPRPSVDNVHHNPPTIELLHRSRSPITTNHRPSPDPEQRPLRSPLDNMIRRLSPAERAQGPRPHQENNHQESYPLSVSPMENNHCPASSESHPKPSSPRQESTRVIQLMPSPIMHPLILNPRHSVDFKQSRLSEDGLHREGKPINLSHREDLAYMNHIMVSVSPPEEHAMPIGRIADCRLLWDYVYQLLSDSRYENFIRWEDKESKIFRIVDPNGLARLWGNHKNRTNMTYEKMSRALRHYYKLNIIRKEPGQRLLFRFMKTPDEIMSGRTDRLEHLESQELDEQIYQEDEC

Sequence of ELF1 (P32519 whole entry): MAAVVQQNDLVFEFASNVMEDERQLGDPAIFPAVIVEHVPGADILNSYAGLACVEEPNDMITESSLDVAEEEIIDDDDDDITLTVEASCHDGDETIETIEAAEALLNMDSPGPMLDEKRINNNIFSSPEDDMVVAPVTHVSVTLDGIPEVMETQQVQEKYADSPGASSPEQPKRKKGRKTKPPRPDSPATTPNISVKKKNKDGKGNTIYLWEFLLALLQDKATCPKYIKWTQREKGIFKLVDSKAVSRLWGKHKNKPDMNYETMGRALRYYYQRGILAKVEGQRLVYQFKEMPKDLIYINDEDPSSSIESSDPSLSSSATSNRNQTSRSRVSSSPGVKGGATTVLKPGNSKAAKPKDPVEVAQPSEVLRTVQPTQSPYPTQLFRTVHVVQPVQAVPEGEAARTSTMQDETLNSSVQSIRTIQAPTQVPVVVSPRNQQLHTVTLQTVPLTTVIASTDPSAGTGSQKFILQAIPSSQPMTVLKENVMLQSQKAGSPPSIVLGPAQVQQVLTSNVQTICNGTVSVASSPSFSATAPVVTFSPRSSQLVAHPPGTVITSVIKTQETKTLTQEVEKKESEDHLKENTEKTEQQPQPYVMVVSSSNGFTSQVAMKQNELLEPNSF
Sequence of ELF4 (Q99607 whole entry): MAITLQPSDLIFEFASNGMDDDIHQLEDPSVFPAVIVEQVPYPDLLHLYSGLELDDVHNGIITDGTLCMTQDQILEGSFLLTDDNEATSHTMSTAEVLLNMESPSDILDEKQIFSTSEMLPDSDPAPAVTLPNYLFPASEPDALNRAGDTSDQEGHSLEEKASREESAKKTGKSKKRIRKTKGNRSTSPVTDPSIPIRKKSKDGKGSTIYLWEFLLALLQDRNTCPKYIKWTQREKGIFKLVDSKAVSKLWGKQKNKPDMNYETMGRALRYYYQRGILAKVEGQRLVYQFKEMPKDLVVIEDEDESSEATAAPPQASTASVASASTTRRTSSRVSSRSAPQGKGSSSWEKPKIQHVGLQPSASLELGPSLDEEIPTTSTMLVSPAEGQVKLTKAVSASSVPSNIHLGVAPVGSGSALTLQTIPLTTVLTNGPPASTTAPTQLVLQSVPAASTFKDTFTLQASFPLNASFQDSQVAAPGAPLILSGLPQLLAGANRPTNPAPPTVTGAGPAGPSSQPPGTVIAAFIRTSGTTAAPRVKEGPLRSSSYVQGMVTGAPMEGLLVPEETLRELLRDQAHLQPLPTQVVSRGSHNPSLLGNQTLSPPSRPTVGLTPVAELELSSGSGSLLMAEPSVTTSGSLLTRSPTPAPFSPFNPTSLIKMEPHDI
Sequence of ETV1 (P50549 whole entry): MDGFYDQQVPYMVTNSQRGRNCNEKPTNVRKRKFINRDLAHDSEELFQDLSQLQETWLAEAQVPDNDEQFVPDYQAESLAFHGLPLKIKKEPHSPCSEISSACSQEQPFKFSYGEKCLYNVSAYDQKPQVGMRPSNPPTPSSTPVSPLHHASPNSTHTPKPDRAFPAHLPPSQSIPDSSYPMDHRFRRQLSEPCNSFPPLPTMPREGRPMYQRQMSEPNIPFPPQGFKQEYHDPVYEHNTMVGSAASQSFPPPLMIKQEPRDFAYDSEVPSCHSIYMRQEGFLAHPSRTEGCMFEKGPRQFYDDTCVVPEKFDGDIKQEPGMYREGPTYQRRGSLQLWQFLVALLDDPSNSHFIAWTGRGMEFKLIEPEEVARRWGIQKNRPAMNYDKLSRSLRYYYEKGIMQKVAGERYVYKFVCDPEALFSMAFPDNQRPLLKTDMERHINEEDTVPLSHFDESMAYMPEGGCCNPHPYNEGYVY
Sequence of ETV5 (P41161 whole entry): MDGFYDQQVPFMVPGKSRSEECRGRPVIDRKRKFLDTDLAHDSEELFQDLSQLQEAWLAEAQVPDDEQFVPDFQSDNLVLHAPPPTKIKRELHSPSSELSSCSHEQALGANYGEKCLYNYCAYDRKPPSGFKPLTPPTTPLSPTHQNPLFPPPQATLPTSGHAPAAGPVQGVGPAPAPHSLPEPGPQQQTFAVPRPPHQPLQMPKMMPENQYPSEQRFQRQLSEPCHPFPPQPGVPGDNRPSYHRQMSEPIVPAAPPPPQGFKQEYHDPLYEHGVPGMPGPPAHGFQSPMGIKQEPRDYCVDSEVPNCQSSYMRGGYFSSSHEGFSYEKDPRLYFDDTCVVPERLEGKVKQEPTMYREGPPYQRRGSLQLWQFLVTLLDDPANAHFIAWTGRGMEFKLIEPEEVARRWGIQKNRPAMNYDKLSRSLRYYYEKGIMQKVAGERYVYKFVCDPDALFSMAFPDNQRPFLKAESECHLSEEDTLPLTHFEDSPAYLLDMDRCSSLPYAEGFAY

Turning to ACGCCG, the binding signal with ELK1 is 1.11 fold enrichment (6-mer frequency, TF over GST control); with GABPA, 1.11 fold enrichment (6-mer frequency, TF over GST control); in the experiment with ERG it was 1.02 fold enrichment (6-mer frequency, TF over GST control); in the experiment with ELF1 it was 1.13 fold enrichment (6-mer frequency, TF over GST control); with EHF, 1.14 fold enrichment (6-mer frequency, TF over GST control); with SPI1 it was 1.09 fold enrichment (6-mer frequency, TF over GST control). Moreover, the binding signal is 1.14 fold enrichment (6-mer frequency, TF over GST control) in the experiment with FEV; 1.12 fold enrichment (6-mer frequency, TF over GST control) in the experiment with ETV5; 1.07 fold enrichment (6-mer frequency, TF over GST control) with ELF4; 1.07 fold enrichment (6-mer frequency, TF over GST control) with ETV2; 1.15 fold enrichment (6-mer frequency, TF over GST control) in the experiment with ELF3; 1.11 fold enrichment (6-mer frequency, TF over GST control) in the experiment with ETV1. In addition, the binding signal was 1.12 fold enrichment (6-mer frequency, TF over GST control) with ERF; 1.08 fold enrichment (6-mer frequency, TF over GST control) with ETV3L; 1.01 fold enrichment (6-mer frequency, TF over GST control) with ETS2; 1.14 fold enrichment (6-mer frequency, TF over GST control) in the experiment with ETV7; 1.05 fold enrichment (6-mer frequency, TF over GST control) in the experiment with ETV3; 1.14 fold enrichment (6-mer frequency, TF over GST control) in the experiment with ETV6.
